Test results from ChEMBL document CHEMBL1157539, “Thousands of chemical starting points for antimalarial lead identification” (Nature, 2010).

Experiments:
Format in all cases: functional
Plasmodium falciparum [1] = assay: GSK_TCMDC: Inhibition of Plasmodium falciparum 3D7 in whole red blood cells, using parasite LDH activity as an index of growth. Test compounds present at 2uM
Plasmodium falciparum [2] = assay: GSK_TCMDC: Inhibition of Plasmodium falciparum Dd2 in whole red blood cells, using parasite LDH activity as an index of growth. Test compounds present at 2uM
HepG2 = assay: GSK_TCMDC: Percent inhibition of human HepG2 cell line. Test compounds present at 10uM.

Q: With `CCCCCC(C)C(C)c1cc(O)c2c(c1)OC(C)(C)CC2=Cc1ccncc1` (configuration not stated) as the compound, how does the Inhibition (Plasmodium falciparum [1]) read?
A: 100%

Q: And the Inhibition (Plasmodium falciparum [2])?
A: 78%

Q: And the Inhibition (HepG2)?
A: 0%

Q: How did the Inhibition (Plasmodium falciparum [1]) turn out when `CCCCCCCCN1CCN(CCCCCCNc2c3ccccc3nc3ccccc23)CC1.Cl` was run?
A: 100%

Q: And the Inhibition (Plasmodium falciparum [2])?
A: 100%

Q: And the Inhibition (HepG2)?
A: 100%

Q: How did the Inhibition (Plasmodium falciparum [1]) turn out when `CN1CCN(Cc2cccc(-c3ccc4c(Nc5cc(O)c(Cl)cc5F)ccnc4c3)c2)CC1` was run?
A: 100%

Q: What about the Inhibition (Plasmodium falciparum [2]) of the same compound?
A: 100%

Q: What about the Inhibition (HepG2) of the same compound?
A: 0%

Q: Which Inhibition (Plasmodium falciparum [1]) does the source give for `CC(=O)N1CCN(c2ccc(NC(=O)c3oc(-c4ccccc4)nc3C(F)(F)F)cn2)CC1` here?
A: 92%

Q: What about the Inhibition (Plasmodium falciparum [2]) of the same compound?
A: 93%

Q: What about the Inhibition (HepG2) of the same compound?
A: 0%

Q: What does the source list for `Cc1cc(=NN=Cc2ccc(F)cc2)c2ccc(F)cc2[nH]1`?
A: Inhibition (Plasmodium falciparum [1]): 99%; Inhibition (Plasmodium falciparum [2]): 30%; Inhibition (HepG2): 0%

Q: Which Inhibition (Plasmodium falciparum [1]) does the source give for `CN(C)c1ccc(Br)c(Br)c1` here?
A: 86%

Q: And the Inhibition (Plasmodium falciparum [2])?
A: 0%

Q: What about the Inhibition (HepG2) of the same compound?
A: 17%

Q: Which results are given for `COc1cc(C2CCN(CCCCNC(=O)c3ccc(NC(=O)c4ccc(Cl)c(Cl)c4)cc3)CC2)ccc1OC(C)C`?
A: Inhibition (Plasmodium falciparum [1]): 100%; Inhibition (Plasmodium falciparum [2]): 96%; Inhibition (HepG2): 45%

Q: Which results are given for `O=C(/C=C/c1ccc(C(F)(F)F)cc1)N1CCC(CCN2CCC(c3c[nH]c4ccccc34)CC2)CC1`?
A: Inhibition (Plasmodium falciparum [1]): 100%; Inhibition (Plasmodium falciparum [2]): 77%; Inhibition (HepG2): 70%

Q: `Fc1ccc(CNc2ncc(-c3ccsc3)c(-c3nccs3)n2)cc1` was tested. Which Inhibition (Plasmodium falciparum [1]) did it give?
A: 94%

Q: What about the Inhibition (Plasmodium falciparum [2]) of the same compound?
A: 77%

Q: What about the Inhibition (HepG2) of the same compound?
A: 7%

Q: What does the source list for `CC(c1cccc(Nc2nccc(-c3c(-c4cccc(NC(=O)c5c(F)cccc5F)c4)nn4ccccc34)n2)c1)S(C)(=O)=O` (configuration not stated)?
A: Inhibition (Plasmodium falciparum [1]): 98%; Inhibition (Plasmodium falciparum [2]): 99%; Inhibition (HepG2): 76%

Q: Which results are given for `COCCNCc1cccc(-c2ccc3c(Nc4cc(O)c(Cl)cc4F)ccnc3c2)c1`?
A: Inhibition (Plasmodium falciparum [1]): 100%; Inhibition (Plasmodium falciparum [2]): 79%; Inhibition (HepG2): 0%

Q: How did the Inhibition (Plasmodium falciparum [1]) turn out when `CC(C)CNCc1ccc(-c2cccc(CN(CCN(C)C)C(=O)NCCc3ccccc3)c2)cc1.O=C(O)C(F)(F)F` was run?
A: 91%

Q: What about the Inhibition (Plasmodium falciparum [2]) of the same compound?
A: 37%

Q: What about the Inhibition (HepG2) of the same compound?
A: 33%

Q: How did the Inhibition (Plasmodium falciparum [1]) turn out when `CCOc1ccc(C2CCN(CCN3CCC(NC(=O)c4ccc(-c5ccc(C(F)(F)F)cc5)cc4)CC3)CC2)c(OCC2CC2)c1` was run?
A: 99%

Q: And the Inhibition (Plasmodium falciparum [2])?
A: 65%

Q: What about the Inhibition (HepG2) of the same compound?
A: 13%

Q: How did the Inhibition (Plasmodium falciparum [1]) turn out when `COc1ccc2nccc([C@@H](O)CN3CCC(NCCOc4ccc(F)cc4Cl)CC3)c2c1.O=C(O)C(=O)O` was run?
A: 99%

Q: And the Inhibition (Plasmodium falciparum [2])?
A: 85%

Q: What about the Inhibition (HepG2) of the same compound?
A: 1%

Q: How did the Inhibition (Plasmodium falciparum [1]) turn out when `Cc1ccccc1OCC(=O)Nc1ccc(-c2nc3cc4ccccc4cc3[nH]2)cc1` was run?
A: 100%

Q: What about the Inhibition (Plasmodium falciparum [2]) of the same compound?
A: 51%

Q: What about the Inhibition (HepG2) of the same compound?
A: 24%

Q: With `COc1ccc2nccc(C(=O)NC3CCC(CCN4CCc5cc(C#N)ccc5C4)CC3)c2c1.Cl` (configuration not stated) as the compound, how does the Inhibition (Plasmodium falciparum [1]) read?
A: 97%

Q: What about the Inhibition (Plasmodium falciparum [2]) of the same compound?
A: 1%

Q: What about the Inhibition (HepG2) of the same compound?
A: 12%

Q: What does the source list for `O=C(O)C(F)(F)F.O=S(=O)(NC1CCCCN(Cc2ccccc2O)C1)c1ccc(C(F)(F)F)cc1` (configuration not stated)?
A: Inhibition (Plasmodium falciparum [1]): 84%; Inhibition (Plasmodium falciparum [2]): 39%; Inhibition (HepG2): 1%

Q: Which results are given for `CC(C)COc1ccc(Cl)cc1Cc1ccc(-c2nc3cc(N4CCN(C)CC4)ccc3[nH]2)o1.Cl`?
A: Inhibition (Plasmodium falciparum [1]): 100%; Inhibition (Plasmodium falciparum [2]): 41%; Inhibition (HepG2): 6%

Q: For `CN1CCN(CCCN(Cc2cccc(-c3cccc(CNCc4ccc5c(c4)OCO5)c3)c2)C(=O)CCC2CCCC2)CC1.O=C(O)C(F)(F)F`, which Inhibition (Plasmodium falciparum [1]) is on record?
A: 98%

Q: And the Inhibition (Plasmodium falciparum [2])?
A: 80%

Q: And the Inhibition (HepG2)?
A: 85%

Q: `Cc1cc(NCCCCCCCCNc2cc(C)nc3ccccc23)c2ccccc2n1.Cl` was tested. Which Inhibition (Plasmodium falciparum [1]) did it give?
A: 100%

Q: And the Inhibition (Plasmodium falciparum [2])?
A: 0%

Q: What about the Inhibition (HepG2) of the same compound?
A: 59%

Q: Which Inhibition (Plasmodium falciparum [1]) does the source give for `CO/C(=C\C=C\c1cc2cc(Cl)c(Cl)cc2[nH]1)C(=O)NCCCNCCN(C)c1ccccc1` here?
A: 100%

Q: And the Inhibition (Plasmodium falciparum [2])?
A: 55%

Q: What about the Inhibition (HepG2) of the same compound?
A: 33%

Q: What does the source list for `Br.CCC(C)c1cccc(C(C)CC)c1OCCCON1C(N)=NC(N)=NC1(C)C` (configuration not stated)?
A: Inhibition (Plasmodium falciparum [1]): 91%; Inhibition (Plasmodium falciparum [2]): 98%; Inhibition (HepG2): 51%

Q: Which Inhibition (Plasmodium falciparum [1]) does the source give for `COc1ccc2nccc(NC(=O)N3CCC(NCc4cc5ccccc5[nH]4)CC3)c2n1.O=C(O)C(=O)O` here?
A: 85%

Q: What about the Inhibition (Plasmodium falciparum [2]) of the same compound?
A: 29%

Q: And the Inhibition (HepG2)?
A: 27%

Q: For `CC(C)NCc1ccc(OCc2cccc(COc3ccc(CNC(C)C)cc3I)c2)c(I)c1.Cl`, which Inhibition (Plasmodium falciparum [1]) is on record?
A: 100%

Q: And the Inhibition (Plasmodium falciparum [2])?
A: 92%

Q: And the Inhibition (HepG2)?
A: 100%

Q: What does the source list for `CC(C)C[C@H](NC(=O)c1ccc(OCCN2CCOCC2)cc1)C(=O)N[C@H](/C=N/NC(=O)OC(C)(C)C)CCc1ccccc1`?
A: Inhibition (Plasmodium falciparum [1]): 96%; Inhibition (Plasmodium falciparum [2]): 87%; Inhibition (HepG2): 8%

Q: What does the source list for `CCC(CO)NCC(O)Cn1c2ccc(Cl)cc2c2cc(Cl)ccc21` (configuration not stated)?
A: Inhibition (Plasmodium falciparum [1]): 96%; Inhibition (Plasmodium falciparum [2]): 88%; Inhibition (HepG2): 11%

Q: For `C[C@H](CNc1ccnc(Nc2ccc3[nH]c(=O)[nH]c3c2)n1)c1ccccc1`, which Inhibition (Plasmodium falciparum [1]) is on record?
A: 99%

Q: What about the Inhibition (Plasmodium falciparum [2]) of the same compound?
A: 2%

Q: And the Inhibition (HepG2)?
A: 50%

Q: For `CN(Cc1ccncc1)C(Cc1ccccc1)C1CCN(Cc2ccc(O)c(Cl)c2)CC1` (configuration not stated), which Inhibition (Plasmodium falciparum [1]) is on record?
A: 96%

Q: What about the Inhibition (Plasmodium falciparum [2]) of the same compound?
A: 97%

Q: What about the Inhibition (HepG2) of the same compound?
A: 22%

Q: Which Inhibition (Plasmodium falciparum [1]) does the source give for `Cc1cc(N(C)C)nc(Nc2ccc(NC(=O)c3cccc(F)c3)cc2)n1` here?
A: 100%

Q: And the Inhibition (Plasmodium falciparum [2])?
A: 62%

Q: What about the Inhibition (HepG2) of the same compound?
A: 0%

Q: `CC(C)(CNCc1ccc(OC(F)(F)F)cc1)c1nc(-c2ccc(Cl)c(O)c2)c(-c2ccncc2)[nH]1.Cl` was tested. Which Inhibition (Plasmodium falciparum [1]) did it give?
A: 100%

Q: What about the Inhibition (Plasmodium falciparum [2]) of the same compound?
A: 99%

Q: And the Inhibition (HepG2)?
A: 38%

Q: Which Inhibition (Plasmodium falciparum [1]) does the source give for `Fc1ccc(-c2cncc(-c3ccc(F)cc3)n2)cc1` here?
A: 99%

Q: What about the Inhibition (Plasmodium falciparum [2]) of the same compound?
A: 94%

Q: And the Inhibition (HepG2)?
A: 7%

Q: What does the source list for `CN1CCN(CC(=O)Nc2ccc(-c3ccc(-c4nc5cc(C(F)(F)F)ccc5[nH]4)s3)cc2)CC1`?
A: Inhibition (Plasmodium falciparum [1]): 100%; Inhibition (Plasmodium falciparum [2]): 73%; Inhibition (HepG2): 84%

Q: With `CCCC(N)C(=O)NC1CCN(c2c(F)c(N)c3c(=O)c(C(=O)O)cn4c3c2Oc2ccccc2-4)C1.Cl` (configuration not stated) as the compound, how does the Inhibition (Plasmodium falciparum [1]) read?
A: 98%

Q: What about the Inhibition (Plasmodium falciparum [2]) of the same compound?
A: 98%

Q: What about the Inhibition (HepG2) of the same compound?
A: 66%

Q: Which results are given for `O=C(NCc1ccc(Cl)c(Cl)c1)c1ccc(-c2nc3ccc(Cl)cc3[nH]2)cc1`?
A: Inhibition (Plasmodium falciparum [1]): 96%; Inhibition (Plasmodium falciparum [2]): 22%; Inhibition (HepG2): 20%

Q: With `Br.CC(C)c1ccc(OCCCON2C(=N)N=C(N)NC2(C)C)cc1` as the compound, how does the Inhibition (Plasmodium falciparum [1]) read?
A: 93%

Q: What about the Inhibition (Plasmodium falciparum [2]) of the same compound?
A: 97%

Q: And the Inhibition (HepG2)?
A: 69%

Q: For `COc1ccc(-c2csc3ncnc(Cl)c23)cc1`, which Inhibition (Plasmodium falciparum [1]) is on record?
A: 96%

Q: And the Inhibition (Plasmodium falciparum [2])?
A: 97%

Q: What about the Inhibition (HepG2) of the same compound?
A: 0%

Q: For `CN(C)CCCN1CCN(C(=O)c2cc3cc(-c4ccccc4)ccc3n2S(=O)(=O)c2ccccc2)CC1`, which Inhibition (Plasmodium falciparum [1]) is on record?
A: 100%

Q: And the Inhibition (Plasmodium falciparum [2])?
A: 94%

Q: And the Inhibition (HepG2)?
A: 32%

Q: Which results are given for `N[C@@H](Cc1cc(I)c(Oc2ccc(O)c(Cl)c2)c(I)c1)C(=O)O`?
A: Inhibition (Plasmodium falciparum [1]): 96%; Inhibition (Plasmodium falciparum [2]): 0%; Inhibition (HepG2): 0%

Q: For `Cl.N=C(N)NN=Cc1cc2ccccc2c2ccccc12`, which Inhibition (Plasmodium falciparum [1]) is on record?
A: 100%

Q: What about the Inhibition (Plasmodium falciparum [2]) of the same compound?
A: 63%

Q: And the Inhibition (HepG2)?
A: 25%

Q: For `COc1cc(-c2nc3ccc(N4CCN(C)CC4)cc3[nH]2)cc(OC)c1OC`, which Inhibition (Plasmodium falciparum [1]) is on record?
A: 87%

Q: What about the Inhibition (Plasmodium falciparum [2]) of the same compound?
A: 15%

Q: What about the Inhibition (HepG2) of the same compound?
A: 6%

Q: What does the source list for `O=C(Nc1ccc(-c2ccccc2)c(OCCN2CCNCC2)c1)c1ccc(-c2ccc(Cl)cc2)cc1`?
A: Inhibition (Plasmodium falciparum [1]): 96%; Inhibition (Plasmodium falciparum [2]): 31%; Inhibition (HepG2): 92%

Q: What does the source list for `O=C(Nc1ccc(C(F)(F)F)cc1)c1ccc(S(=O)(=O)NC2CCN(CC3CCCCC3)C2)cc1.O=C(O)C(F)(F)F` (configuration not stated)?
A: Inhibition (Plasmodium falciparum [1]): 99%; Inhibition (Plasmodium falciparum [2]): 16%; Inhibition (HepG2): 33%

Q: For `CC(C)NCc1cccc(-c2ccc(NC(=O)c3ccc(C#N)cc3)cc2)c1.O=C(O)C(F)(F)F`, which Inhibition (Plasmodium falciparum [1]) is on record?
A: 99%

Q: And the Inhibition (Plasmodium falciparum [2])?
A: 8%

Q: And the Inhibition (HepG2)?
A: 15%

Q: With `Cc1nccn1Cc1cc(C(C)(C)C)c(O)c(C(C)(C)C)c1` as the compound, how does the Inhibition (Plasmodium falciparum [1]) read?
A: 99%

Q: What about the Inhibition (Plasmodium falciparum [2]) of the same compound?
A: 0%

Q: And the Inhibition (HepG2)?
A: 8%
